PABP1 MLLE inh – inhibitors of PABP1 MLLE–PAM2 peptide binding, primary screen, biochemical, fluorescence polarization, FITC-PAM2, GST-MLLE; inhibition, % at 20 µM; 360,000 compounds, 0.36% hits; AID 588489, 2011; in the data active = inhibition above about 35%, passing the limit was not always enough
PHOSPHO1 block – PubChem AID 1565. recombinant PHOSPHO1, absorbance phosphatase assay. 290,000 compounds, 1.1% hits. inhibition, % at 13.3 µM; in the data active = inhibition above about 60%
Target sequence (Q8TCT1 whole entry, looked up): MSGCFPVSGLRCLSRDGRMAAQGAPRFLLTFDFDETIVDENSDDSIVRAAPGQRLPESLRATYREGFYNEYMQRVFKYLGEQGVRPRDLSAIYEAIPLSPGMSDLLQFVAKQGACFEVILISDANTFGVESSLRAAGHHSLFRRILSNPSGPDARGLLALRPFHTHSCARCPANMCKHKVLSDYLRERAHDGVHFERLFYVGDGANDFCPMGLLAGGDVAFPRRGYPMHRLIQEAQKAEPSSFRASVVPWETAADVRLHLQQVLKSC
eIF4H inh – human eIF4H binding inhibitors, primary screen, translation initiation inhibitor project, biochemical, uHTS, fluorescence polarization; Eukaryotic translation initiation factor 4H (Homo sapiens), Q15056; eIF4H fluorescence polarization binding assay; inhibition, % at 35 µM; 290,000 compounds, 0.94% hits; AID 2012, 2009;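 also: calls also rest on retests at 20 µM and on dose response follow-up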
PABP polyA inh – PABP poly(A) RNA binding inhibitors, primary screen, biochemical, fluorescence polarization, uHTS | Polyadenylate-binding protein 1 (Homo sapiens), P11940 | inhibition, % at 35 µM | 290,000 compounds, 1% hits | AID 2014, 2009;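 also: calls also rest on retests at 20 µM and on dose response follow-up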
CRFBP-R2 block – antagonists of CRF-BP/CRF-R2 complex, primary screen, cell-based, HEK293, calcium dye fluorescence, uHTS | CRF-induced calcium fluorescence | inhibition, % at 11.8 µM | 350,000 compounds, 0.59% hits;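 active = inhibition of the ligand-induced calcium signal above about 50% at the single tested concentration, limit read from the data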
Numbers stand for hits; . = inactive; ? = inconclusive; / = no result given. Shown are actives, neighbours in structure and some others; about 2.6% of the full set was active somewhere. Unless noted, no rule for the calls is given here.

SMILES	PABP1 MLLE inh	PHOSPHO1 block	eIF4H inh	PABP polyA inh	CRFBP-R2 block
COc1ccc(C(=O)/C(C#N)=N/Nc2ccc([N+](=O)[O-])cc2)cc1	.	.	.	.	71.3
COc1ccc(CC(=O)N/N=C/c2ccc(-c3ccc(F)cc3)o2)cc1OC	.	.	.	.	.
C[C@@H]1CN([C@H](C)CO)C(=O)CCCn2cc(nn2)CO[C@H]1CN(C)C(=O)C1CCCCC1	.	/	/	/	/
CCC(=O)N1CCc2cc(S(=O)(=O)CCC(=O)NCCc3ccc(S(N)(=O)=O)cc3)ccc21	.	.	.	.	.
O=C(CCCN1CCC(C(O)c2ccc(F)cc2)CC1)c1ccc(F)cc1 (stereo not drawn)	.	/	/	/	/
COc1ccc(C(=O)OCC(=O)NCc2ccco2)cc1OC	.	.	89	.	.
CN(C)c1oc(-c2ccccc2Cl)nc1C#N	.	.	.	.	.
CC1(C)OC(=O)N(CCc2ccccc2)C1(C)O (stereo not drawn)	.	.	.	.	.
O=C(COC(=O)c1ccccc1)NCc1ccco1	.	.	76	20	.
Cc1cnc(C=NNC(N)=S)c2cccc(N)c12	43	/	/	/	.
O=C(Cn1cc2c(n1)CCCC2)Nc1cc(-c2cccc(Cl)c2)no1	.	.	.	.	.
COc1ccc(NC(=O)CSc2nccn2-c2cccc(OC)c2)cc1	.	72	.	.	.
COc1ccc(-n2c(CNC(=O)COc3ccc(Cl)cc3Cl)n[nH]c2=S)cc1	.	.	.	.	.
N#CC12COC3(CCCCC3C1(C#N)C#N)OC2=N (stereo not drawn)	49	.	?	?	.
CCN(CC)S(=O)(=O)c1cccc(NC(=O)COC(=O)/C=C/c2ccco2)c1	.	.	69	.	.
O=C(COc1ccc(F)cc1Br)N1CCN(S(=O)(=O)/C=C/c2ccccc2)CC1	.	62	.	.	.
O=C(c1ccc2snnc2c1)N1CCN(c2ccccn2)CC1	.	.	.	.	79
COC(=O)c1sc(S(=O)(=O)NCCCN(C)C)c(C(=O)OC)c1C	.	80	.	.	.
COc1cccc(S(=O)(=O)N(C)C[C@@H]2OCc3cn(nn3)CCCC(=O)N([C@H](C)CO)C[C@H]2C)c1	.	/	/	/	.
Oc1ccccc1C1Nc2cccc3cccc(c23)N1	.	.	95	72	.
COc1ccc(N(C)C(=O)C2CCCN2S(=O)(=O)c2cccc3nsnc23)c(OC)c1 (stereo not drawn)	.	64	.	.	.
CCCCOC(=O)Oc1ccc2c(=O)c(Oc3cccc(C)c3)coc2c1	.	.	.	.	56.4
COc1ccc(C(=O)OCC(=O)N(C)C2CCS(=O)(=O)C2)cc1Br (stereo not drawn)	.	/	/	/	.
Cn1c(CNC(=O)c2ccco2)nnc1SCC(=O)Nc1cccc(Br)c1	.	93	.	.	.
CC(=O)Nc1ccc(OCc2cn(CC(=O)c3ccc(O)cc3)nn2)cc1	.	/	/	/	.
SMILES	PABP1 MLLE inh	PHOSPHO1 block	eIF4H inh	PABP polyA inh	CRFBP-R2 block
CCn1c(SCC(=O)c2ccc(O)c(O)c2)nnc1-c1ccccc1OC	.	.	.	.	.
C=Cc1ccc(CC2(C)C(=O)Nc3ccc(Cl)cc32)cc1 (stereo not drawn)	.	/	/	/	/
CCOC(=O)c1[nH]cnc1N=Nc1c(O)ccc2ccccc12	51	.	?	.	.
CC1CCN(C(=S)c2ccc(O)cc2)CC1	37.4	.	.	.	.
CCOC(=O)c1cc(C#N)c(SC)nc1C	.	.	.	.	.
CCN1CCN(C(=O)c2cc3cc([N+](=O)[O-])ccc3oc2=O)CC1	.	.	.	.	.
COc1ccc(NC(=O)CCS(=O)(=O)c2ccc(Br)s2)cc1	.	.	91.4	.	.
CC1CCN(C(=O)C2CCC(CNS(=O)(=O)c3ccc4c(c3)C(C)(C)C(=O)N4C)CC2)CC1 (stereo not drawn)	.	/	/	/	/
COc1cc(OC)cc(C(=O)N[C@H](C(=O)Nc2nnc(C3CC3)s2)C(C)C)c1	.	.	.	.	.
CCn1c(-c2ccc(C)cc2)n[nH]c1=S	.	100.3	.	.	.
CCC(C(=O)OCC(=O)N1CCN(S(=O)(=O)c2ccc(C)cc2C)CC1)c1ccccc1 (stereo not drawn)	.	/	/	/	.
Cc1ccc(C)c(S(=O)(=O)C(C#N)c2nc3ccccc3nc2N2CCOCC2)c1 (stereo not drawn)	.	.	?	?	63
FC(F)(F)c1ccc(-c2cccc3c2C2CC3CCN2Cc2ccc3c(c2)OCO3)cc1 (stereo not drawn)	.	/	/	/	/
COC(=O)c1c(C)[nH]c(C(=O)N2CCN(c3ccc(OC)cc3)CC2)c1C	/	.	?	62	/
COc1ccc(C2=NS(=O)(=O)N(C)C(C(=O)N3CCN(C)CC3)=C2)cc1	.	.	.	.	.
